The structures appear in SMILES notation. About 210 (0.35%) of roughly 60,000 compounds were called active.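 How the source made its calls: active means inhibition above the screen-wide mean inhibition plus 3 SD (cut at about 18% in these data); inactive means the rest.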 The entries come from a sample that favours actives as a whole.

Sequence of Rho-associated protein kinase 2 (Homo sapiens) (O75116 whole entry, looked up): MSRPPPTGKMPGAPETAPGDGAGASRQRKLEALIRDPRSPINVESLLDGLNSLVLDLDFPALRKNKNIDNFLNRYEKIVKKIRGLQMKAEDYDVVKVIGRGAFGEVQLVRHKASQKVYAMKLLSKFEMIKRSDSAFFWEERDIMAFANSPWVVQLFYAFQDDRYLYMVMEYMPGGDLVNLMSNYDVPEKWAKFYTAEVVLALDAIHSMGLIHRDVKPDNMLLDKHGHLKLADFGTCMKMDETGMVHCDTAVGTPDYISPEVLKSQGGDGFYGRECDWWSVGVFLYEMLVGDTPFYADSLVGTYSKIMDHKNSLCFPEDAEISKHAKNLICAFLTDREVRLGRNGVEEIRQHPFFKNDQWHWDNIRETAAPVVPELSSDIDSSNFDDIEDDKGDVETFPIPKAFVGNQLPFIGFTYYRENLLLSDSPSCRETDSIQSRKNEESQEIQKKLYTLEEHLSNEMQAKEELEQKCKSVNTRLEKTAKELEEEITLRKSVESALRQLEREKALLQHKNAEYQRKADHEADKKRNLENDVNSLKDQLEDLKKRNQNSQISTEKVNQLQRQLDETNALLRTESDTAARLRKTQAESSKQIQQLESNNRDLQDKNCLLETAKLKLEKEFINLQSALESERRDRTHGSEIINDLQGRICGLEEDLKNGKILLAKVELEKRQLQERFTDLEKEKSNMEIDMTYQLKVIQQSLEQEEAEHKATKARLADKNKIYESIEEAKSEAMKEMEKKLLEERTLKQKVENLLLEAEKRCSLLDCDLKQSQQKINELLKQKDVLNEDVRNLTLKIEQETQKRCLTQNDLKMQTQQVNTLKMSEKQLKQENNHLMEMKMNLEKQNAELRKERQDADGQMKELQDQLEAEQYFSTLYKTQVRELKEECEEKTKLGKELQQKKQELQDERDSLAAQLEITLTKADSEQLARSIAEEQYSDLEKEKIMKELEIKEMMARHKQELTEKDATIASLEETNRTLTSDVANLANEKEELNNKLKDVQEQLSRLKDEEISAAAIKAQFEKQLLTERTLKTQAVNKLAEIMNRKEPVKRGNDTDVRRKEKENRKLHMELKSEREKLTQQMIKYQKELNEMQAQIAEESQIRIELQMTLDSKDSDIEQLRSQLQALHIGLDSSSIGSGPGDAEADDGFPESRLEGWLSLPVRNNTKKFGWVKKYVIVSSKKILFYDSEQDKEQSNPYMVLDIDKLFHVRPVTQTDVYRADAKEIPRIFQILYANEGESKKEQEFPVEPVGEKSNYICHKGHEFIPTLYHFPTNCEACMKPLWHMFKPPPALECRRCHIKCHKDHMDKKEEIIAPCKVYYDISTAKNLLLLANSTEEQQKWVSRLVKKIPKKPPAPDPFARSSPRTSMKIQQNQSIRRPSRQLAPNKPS

The assay has as its target Rho-associated protein kinase 2 (Homo sapiens) (UniProt O75116). Kind of assay: ROCK2 enzymatic activity blockers – biochemical, high-throughput, luminescence, primary screen (AID 604).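 Further: plate controls were DMSO wells for no effect and Y-27632 control wells after no-enzyme background subtraction for full effect.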 Particulars: purified ROCK2, Kinase-Glo ATP depletion luminescence; at 6 µM; stronger effect = higher value.
Consider `CCOc1ccccc1N(CC(=O)NC1CCCCC1)C(=O)CCCC(=O)Nc1ccccn1`, for which the inhibition – broadly, the relative decrease from the control value, in per cent – was 4.8% (inactive).

As to `Fc1ccc(Cn2nnnc2C(c2cccs2)N2CCCCCC2)cc1` (stereo not drawn), the inhibition is 4.1% (inactive).

Take `CCn1nc(NC(=O)c2ccco2)c2cc3ccc(C)cc3nc21`: the inhibition was -4.9% (inactive).

With `CCN(CC)C(=O)CSc1nnc(-c2ccc(S(=O)(=O)NCc3ccccc3Cl)cc2)o1`, the inhibition is 1.9% (inactive).

In the case of `CCOC(=O)C1CCN(C(=O)C2CCN(S(=O)(=O)CC)CC2)CC1`, the inhibition is -1.2% (inactive).

Turning to `CN(C)/C=C1\C=C(c2ccccc2)OC1=O`, the inhibition was 0.1% (inactive).

Consider `CC1CCCN(c2ccc(C(=O)NCCc3ccccc3)cn2)C1` (stereo not drawn), for which the inhibition was 7.3% (inactive).

Regarding `COc1ccc(CCNC(=O)CCCCn2c(=O)[nH]c3ccccc3c2=O)cc1OC`, the inhibition was 4.9% (inactive).

Turning to `CCCC(=O)Nc1ccc2c(c1)nc1n2CCSC1`, the inhibition was -0.6% (inactive).

For `COc1ccccc1N(CC(=O)N1CCCCC1)S(=O)(=O)c1ccccc1`, the inhibition is 5.5% (inactive).

As to `O=C(CSc1ncccn1)NCCc1ccccc1`, the inhibition was 6.2% (inactive).

On to `CCOC(=O)N1CCC(NC(=O)Cn2cc3c(n2)CCCCC3)CC1`, for which the inhibition is 9% (inactive).

`CCCC(=O)N1CCc2[nH]c3ccccc3c2C1`: the inhibition was 14.9% (inactive).

As to `Cc1ccc(O)c(NC(=O)COc2cc(C)ccc2C)c1`, the inhibition is 3.2% (inactive).

For the compound `Cc1ccccc1-c1nc(CS(=O)(=O)CC(=O)N2CCc3ccccc3C2)c(C)o1`, the inhibition is -0.8% (inactive).

For the compound `COc1cc(N=Cc2c(O)[nH]c3ccccc23)cc(OC)c1OC`, the inhibition is 58.4% (active).

With `Cc1occc1C(=O)N1CCCc2ccccc21`, the inhibition is 1% (inactive).

`Cc1cccc(OCc2nnc(SCC(=O)N3CCN(C(=O)c4ccco4)CC3)n2C)c1C`: the inhibition is 3.2% (inactive).

Regarding `CC(C(=O)N1CCOCC1)N1c2cccc3cccc(c23)S1(=O)=O` (stereo not drawn), the inhibition is 11.3% (inactive).

With `C(=C\c1ccccc1)/CSc1nnc(-c2cccnc2)n1Cc1ccco1`, the inhibition was 5% (inactive).

For the compound `O=C(CSc1nnc2scc(-c3ccc(F)cc3)n12)NCc1ccco1`, the inhibition is 2.1% (inactive).

With `CS(=O)(=O)c1ccc2nc(NC(=O)C3CCCCC3)sc2c1`, the inhibition is 6.5% (inactive).

Regarding `CCOc1ncccc1C(=O)OCc1cn2cc(Cl)ccc2n1`, the inhibition was 12.7% (inactive).

Regarding `COc1cc2c(cc1NC(=O)CN1CCN(S(=O)(=O)c3ccc(F)cc3)CC1)oc1ccccc12`, the inhibition is 3.5% (inactive).

As for `O=C(CC1N=C2c3ccccc3N=C(SCc3ccccc3Cl)N2C1=O)NCc1ccco1` (stereo not drawn), the inhibition was 2.8% (inactive).

Consider `CSc1ccc(NC(=O)N2CC(C)OC(C)C2)cc1` (stereo not drawn), for which the inhibition was 6.5% (inactive).

Regarding `CC1Cc2ccccc2N1C(=O)CSc1nnc(-c2ccc(S(=O)(=O)N3CCCCC3)cc2)o1` (stereo not drawn), the inhibition was -4.4% (inactive).

As to `Cc1cn(C2C=CC(CO)O2)c(=O)[nH]c1=O` (stereo not drawn), the inhibition was 6.1% (inactive).

Regarding `COc1ccc(N2CC(C)Cn3c2nc2c3c(=O)n(Cc3ccccc3F)c(=O)n2C)c(OC)c1` (stereo not drawn), the inhibition was -0.2% (inactive).

In the case of `CCCCC(=O)N1CC2(C)CN(C(=O)CCCC)CC(C)(C1)C2=O`, the inhibition was 3.9% (inactive).

On to `COc1ccc(C(=O)Nc2c(N)nc(SCC(=O)N3CCC(C)CC3)[nH]c2=O)cc1OC`, for which the inhibition is 1.5% (inactive).

Turning to `C=CCn1c(C)cc(C(=O)CN2C(=O)c3ccccc3C2=O)c1C`, the inhibition was 2.5% (inactive).

Consider `COc1ccc(C2CC(c3ccc(C)cc3)Nc3nc(N)nn32)cc1` (stereo not drawn), for which the inhibition is -2.6% (inactive).

On to `CC1(C)CC(=O)C=C(NC2CC(C)(C)NC(C)(C)C2)C1`, for which the inhibition is 5.7% (inactive).

Turning to `CC(C)n1c(NCc2c[nH]c3ccccc23)nc2ccccc21`, the inhibition was 2.4% (inactive).

Regarding `COc1ccc(N2C(=O)CC(N3CCC(C(N)=O)CC3)C2=O)cc1` (stereo not drawn), the inhibition is -1.8% (inactive).

As to `CN1C(=O)c2ccc(NC(=O)c3c(F)c(F)c(F)c(F)c3F)cc2C1=O`, the inhibition is 9.3% (inactive).

Turning to `Cc1nn(-c2ccccc2)c2[nH]c(C(F)(F)F)cc(=O)c12`, the inhibition was -0.3% (inactive).

For `CCOC(=O)c1csc(NC(=O)c2ccc(S(=O)(=O)N3CCCC3)cc2)n1`, the inhibition is -1.1% (inactive).

For `COc1ccc(-c2[nH]nc3c2C(c2ccncc2)C(C#N)=C(N)O3)cc1` (stereo not drawn), the inhibition is -0.8% (inactive).

As to `CCCn1cc(SCC(N)=O)c2ccccc21`, the inhibition was 4.9% (inactive).

Turning to `COc1cccc(-c2nn(C)c3sc(C(=O)N4CCN(c5ccccc5)CC4)cc23)c1`, the inhibition is 6.1% (inactive).

As for `N#CCCN1CCN(S(=O)(=O)c2ccc(S(=O)(=O)NC3CC3)cc2)CC1`, the inhibition was 1.7% (inactive).

For `O=C(CN1CCOCC1)Nc1cc(Cl)ccc1Cl`, the inhibition is 2.5% (inactive).

With `CC(C)OCCCNc1nc2c(c(=O)n(Cc3ccccc3F)c(=O)n2C)n1C`, the inhibition was -0.3% (inactive).

Consider `CCOC(=O)C1(c2ccccc2)NC(c2ccc(N(C)C)cc2)C2C(=O)N(C)C(=O)C21` (stereo not drawn), for which the inhibition was 5.3% (inactive).

`Cc1cc(NC(=O)CCC(=O)N(c2cccc(F)c2)C(C(=O)NC2CCCC2)c2ccncc2)no1` (stereo not drawn): the inhibition is 4% (inactive).

Turning to `O=P(c1ccc2c(c1)OCCO2)(N1CCOCC1)N1CCOCC1`, the inhibition is -3.2% (inactive).

On to `COC(=O)c1[nH]c2ccccc2c1NS(=O)(=O)c1ccc(OC)cc1OC`, for which the inhibition was 5.9% (inactive).

Take `CCCCC(=O)Nc1ccc2c(c1)C(=O)NC2=O`: the inhibition is 23.1% (active).

Consider `CCOC(=O)Cc1csc(NC(=O)CN(C)S(=O)(=O)c2ccc3c(c2)CCC(=O)N3)n1`, for which the inhibition was 2.4% (inactive).

Consider `CCCCN(C)C(=O)c1ccc2c(c1)N(CC)C(=O)c1ccccc1S2(=O)=O`, for which the inhibition was -4.8% (inactive).

On to `CCc1ccc2oc(-c3ccc(N)cc3)nc2c1`, for which the inhibition is 4.1% (inactive).

On to `O=C(c1cccs1)N(C(=O)c1cccs1)c1ccccn1`, for which the inhibition is 3.6% (inactive).

`CCC1(C)N(O)C(C)(C)C(c2ccc(OC)cc2)=[N+]1[O-]` (stereo not drawn): the inhibition was 2.5% (inactive).

Consider `O=C(Nc1ccn(Cc2ccc(F)cc2)n1)c1ccncc1`, for which the inhibition was 18.1% (inactive).

In the case of `O=C(c1ccco1)N1CCN(C(=O)C2c3ccccc3Oc3ccccc32)CC1`, the inhibition was -3.5% (inactive).

As to `Cc1ccc(N(CC(O)CN2CCCC2)S(=O)(=O)c2ccccc2)cc1` (stereo not drawn), the inhibition is 1.4% (inactive).

Turning to `CC(C)C1Cc2c(sc3c2c(=O)n(-c2ccccc2)c2nncn32)CO1` (stereo not drawn), the inhibition is 5.5% (inactive).

Turning to `Cc1cc(=O)[nH]c(SCC(=O)N2c3ccccc3CC2C)n1` (stereo not drawn), the inhibition was -3.6% (inactive).

With `Cc1nc(-c2ccc(NC(=O)c3cccs3)cc2)cs1`, the inhibition was -25% (inactive).

On to `COC(=O)C(C)n1cnc2c(nnn2-c2cccc(Cl)c2)c1=O` (stereo not drawn), for which the inhibition was 7.7% (inactive).

As to `C[C@H](NC(=O)NCCc1ccccc1)C(=O)O`, the inhibition was 4.7% (inactive).

As to `O=C(CN(Cc1ccccc1)C(=O)c1ccc2c(c1)OCCO2)NCc1ccc2c(c1)OCO2`, the inhibition was 5.9% (inactive).

On to `COc1ccc(OC)c2sc(NC(=O)C3COc4ccccc4O3)nc12` (stereo not drawn), for which the inhibition was -3.1% (inactive).

For the compound `C#CCN1CC(C)/C(=N/O)CC1C` (stereo not drawn), the inhibition was 3.7% (inactive).

Turning to `O=C(NCCCN1CCN(Cc2ccccc2)CC1)C1CCN(S(=O)(=O)N2CCCC2)CC1`, the inhibition is 2.6% (inactive).

As for `Cc1nn(-c2ccccc2)c(C)c1C(=O)OCC(=O)NC(=O)NC1CCCCC1`, the inhibition was 1.4% (inactive).

`C=CCn1c(=S)[nH]c2nc3c(cc2c1=O)COC(C)(C)C3`: the inhibition was 8% (inactive).

With `Brc1cnc(N2CCCC2)nc1N1CCCCC1`, the inhibition was 2% (inactive).

As for `Cc1ccc(C2c3c(oc4ccc(C)cc4c3=O)C(=O)N2CCCN2CCOCC2)cc1` (stereo not drawn), the inhibition was -2.1% (inactive).

As for `CC(C)NS(=O)(=O)c1ccc(CCC(=O)N2CCOCC2)cc1`, the inhibition is 1.3% (inactive).

For `COc1ccc(-n2c(SCC(=O)Nc3ccc4c(c3)OCO4)nnc2C(C)N2CCCCC2)cc1` (stereo not drawn), the inhibition is 1% (inactive).

Turning to `CC1(C)C2CCC1(C)C(OC(=O)CCn1ccnc1)C2` (stereo not drawn), the inhibition was 6.6% (inactive).

With `Cc1ccc2[nH]c(=O)c(COC(=O)c3ccccn3)cc2c1`, the inhibition is 6.5% (inactive).

In the case of `CCN1CCN(Cc2nc3c(c(=O)n(C)c(=O)n3C)n2CC(=O)c2ccccc2)CC1`, the inhibition is -1.1% (inactive).

Take `COc1ccc(Cc2nnc(NS(=O)(=O)Cc3ccccc3)s2)cc1`: the inhibition is -0.2% (inactive).

As to `O=C(/C(=N\O)n1cncn1)c1ccc(Br)cc1Br`, the inhibition was -2.8% (inactive).

Values taken from PubChem BioAssay AID604 (The Scripps Research Institute Molecular Screening Center, 2007).
